# The entries come from a sample that favours hits as a whole.
# STK33 inh – inhibitors of human STK33 kinase; Q9BYT3; ADP-Glo luminescence, MBP substrate; inhibition, % at 12.5 µM; actives 0.44% (n = 27,000); AID 2322; in the data active means inhibition above about 20%; inconclusive means no clear call, values can overlap the other calls
# Target sequence (Q9BYT3 whole entry, looked up): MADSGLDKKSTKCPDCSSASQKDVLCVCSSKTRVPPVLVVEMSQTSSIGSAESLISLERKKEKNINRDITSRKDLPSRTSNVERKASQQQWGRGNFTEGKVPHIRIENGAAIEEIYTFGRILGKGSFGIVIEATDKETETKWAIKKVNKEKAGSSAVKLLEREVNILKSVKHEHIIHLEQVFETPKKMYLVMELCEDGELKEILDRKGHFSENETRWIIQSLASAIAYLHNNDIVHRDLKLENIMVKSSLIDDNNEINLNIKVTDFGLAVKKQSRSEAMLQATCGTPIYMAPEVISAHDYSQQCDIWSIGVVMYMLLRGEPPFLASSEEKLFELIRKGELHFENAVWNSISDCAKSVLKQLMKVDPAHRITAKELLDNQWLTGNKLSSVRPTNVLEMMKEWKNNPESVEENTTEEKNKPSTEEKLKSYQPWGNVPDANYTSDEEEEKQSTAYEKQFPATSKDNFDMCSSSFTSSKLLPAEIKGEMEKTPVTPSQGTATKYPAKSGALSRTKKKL
# MITF inhib – inhibitors of MITF; TRPM1 promoter luciferase, luminescence, 24 h; inhibition, % (no concentration beside the values); actives 0.28% (n = 37,000); AID 2240; in the data active means inhibition above about 85%; inconclusive means no clear call, values can overlap the other calls; inactive means below about 68%;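 further: human melanocyte line stably carrying TRPM1 promoter luciferase reporter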
# mut p53 react – mutant p53 pathway reactivation. SW480 PUMA-promoter luciferase. activation, % at 9.98 µM. actives 1.5% (n = 28,000). AID 624151; in the data active means activation above about 52%; inconclusive means no clear call, values can overlap the other calls
# NOMO-1 viab – STK33 inhibitor candidate reducing NOMO-1 cell viability; NOMO-1 AML viability, CellTiter-Glo luminescence, 72 h; inhibition, % (test concentration not listed); actives 7.5% (n = 37,000); in the data active means inhibition above about 80%; inconclusive means no clear call, values can overlap the other calls
# Active calls of the source: *; ? = inconclusive; . = not tested or not shown.
SMILES,STK33 inh,MITF inhib,mut p53 react,NOMO-1 viab
CC(C)(C)c1ccc(C(=O)N2CCN(c3ccc([N+](=O)[O-])c(NCc4cccnc4)c3)CC2)cc1,-0.8,?,-100.5,110.7*
Cc1ccc(NC(=O)COc2ccc3ccccc3c2Br)c([N+](=O)[O-])c1,-3.2,-41.9,64.1*,-1.9
CCCCCC(=O)Cc1cc(O)c(O)c2c1C(=O)Oc1cc(O)c(C(=O)O)c(CCCCC)c1O2,-9.5,28.6,.,107.7*
Nc1nc(CSc2ccccn2)nc(Nc2ccccc2)n1,1.1,-72.2,88.9*,18.8
Cc1cc(NS(=O)(=O)c2ccc(NC(=O)c3csc4ccccc34)cc2)no1,0.2,39.0,-5.3,-10.5
C[C@H]1CN([C@@H](C)CO)C(=O)Cc2cc(NS(=O)(=O)c3ccc(Cl)cc3)ccc2O[C@H]1CN(C)Cc1ccccc1,.,26.4,.,100.7*
CC(=O)Oc1ccc(-c2coc3cc(OC(C)=O)cc(OC(C)=O)c3c2=O)cc1,-0.5,-28.0,.,28.7
COC(=O)c1cc(C)sc1NC(=S)NCCc1ccccc1OC,-2.1,3.9,19.2,6.5
CCCCCCCC(O)C(O)C1CC(OC)=CC(=O)O1 (configuration not stated),-3.0,-0.6,5.3,5.2
Cc1ccc(NC(=O)CCCOc2ccccc2)c([N+](=O)[O-])c1,-1.3,-63.7,79.1*,19.4
Cc1ccc(-c2nnc(SCc3ccccc3C#N)n2-c2ccccc2)cc1Cl,-1.5,-21.3,83.9*,32.3
C[C@@H]1CN([C@H](C)CO)C(=O)c2cccc(NC(=O)Nc3ccc(F)cc3)c2O[C@@H]1CN(C)Cc1ccc(Cl)c(Cl)c1,.,0.9,-4.5,30.6
COc1ccccc1C(=O)Nc1ccc2c(c1)nc(CCNC(C)=O)n2C,-0.3,-73.5,131.4*,8.6
CCC(Sc1nc(N)cc(=O)[nH]1)C(=O)Nc1ccc2ccccc2c1 (configuration not stated),0.9,17.1,-13.7,-11.3
Cc1sc2ncnc(SCC(=O)c3ccc(Cl)c(Cl)c3)c2c1C,1.5,-25.8,-2.9,5.2
CCOc1ccc(NC(=O)Cn2cnc3sc(C(N)=O)c(C)c3c2=O)cc1,-0.6,-21.4,-7.9,-7.1
C(=NCc1ccco1)c1cn(-c2ccccc2)nc1-c1ccccc1,0.1,-7.9,.,104.9*
CC1=C(C(=O)c2ccccc2)C(NC(=O)c2ccncc2)(C(F)(F)F)C(=O)N1Cc1ccccc1 (configuration not stated),-3.6,23.9,10.1,15.1
C[C@@H]1CN([C@H](C)CO)C(=O)c2cccc(NC(=O)Nc3ccc(F)cc3)c2O[C@H]1CN(C)CC1CCCCC1,.,32.8,.,112.5*
COc1ccc(-c2nc3cc(C(C)C)ccc3o2)cc1NC(=O)COc1ccccc1C,0.0,-20.5,-7.9,106.2*
O=C(CSc1nnc(-c2ccc(Br)cc2)o1)Nc1ccccc1Cl,5.8,-49.5,75.4*,12.4
O=C(COc1ccc(I)cc1)NCc1ccco1,7.6,-46.4,-3.6,11.2
CC(=O)Nc1ccc(NC(=O)C(NC(=O)c2ccco2)C(C)C)cc1 (configuration not stated),2.3,0.4,-5.6,-0.2
Cc1ccccc1OCC(=O)Nc1cccc(C(=O)O)c1,5.3,.,-93.0,.
Cc1cc(Cl)ccc1OC(C)C(=O)Nc1cccc(NC(=O)c2ccco2)c1 (configuration not stated),-4.2,14.8,-0.4,41.7
SMILES,STK33 inh,MITF inhib,mut p53 react,NOMO-1 viab
Cc1noc(C)c1S(=O)(=O)Nc1ccc2c(c1)C(=O)N([C@H](C)CO)C[C@@H](C)[C@@H](CN(C)Cc1ccc(Oc3ccccc3)cc1)O2,.,9.3,.,105.5*
COC(=O)c1c(-c2c(Cl)cccc2Cl)noc1NC(=O)NCc1ccccc1,.,4.6,.,104.2*
CCCCN1C(=O)C(O)(CC(=O)c2ccco2)c2ccccc21 (configuration not stated),-2.5,4.6,15.7,119.3*
C[C@H]1CN([C@@H](C)CO)C(=O)c2cccc(N(C)C)c2O[C@@H]1CN(C)Cc1ccc(Cl)c(Cl)c1,.,-4.8,2.6,44.7
CCn1c(SCC(=O)Nc2ccc(F)c(Cl)c2)nnc1-c1ccncc1,2.1,.,6.2,.
C[C@H](CO)N1C[C@H](C)[C@H](CN(C)Cc2ccc(Cl)c(Cl)c2)Oc2ccc(NC(=O)Nc3ccc(C(F)(F)F)cc3)cc2CC1=O,0.0,-3.2,.,123.7*
C[C@@H]1CN([C@@H](C)CO)C(=O)c2cccc(NC(=O)c3ccc(-c4nccs4)cc3)c2O[C@@H]1CN(C)Cc1ccc(Cl)c(Cl)c1,.,20.4,.,51.6
C[C@H](CO)N1C[C@H](C)[C@@H](CN(C)Cc2ccc(C(=O)Nc3ccccc3N)cc2)Oc2c(cccc2N(C)C)C1=O,.,-11.7,.,44.1
Cc1ccc(C(=O)Nc2ccccc2C(=O)NCc2ccco2)cc1[N+](=O)[O-],11.5,-24.8,2.0,14.4
C[C@@H]1CN([C@H](C)CO)C(=O)Cc2cc(NC(=O)Nc3ccc(C(F)(F)F)cc3)ccc2O[C@H]1CN(C)Cc1ccc(Oc2ccccc2)cc1,1.5,-1.7,.,112.2*
O=C(COc1ccc(C(=O)Nc2ccccc2Cl)cc1)Nc1cc(Cl)cc(Cl)c1,3.5,20.4,-3.0,16.1
COc1ccc(-c2nc3cc(C(C)C)ccc3o2)cc1NC(=O)COc1ccc(C)cc1,-2.8,7.7,63.7*,19.1
Cc1cc2nc(-c3ccc(Cl)c(NC(=O)COc4ccccc4)c3)oc2cc1C,-3.6,-14.6,41.3,12.7
Cc1ccc2nc(-c3ccc(NC(=O)Cn4nc([N+](=O)[O-])c(Cl)c4C)cc3)sc2c1,4.6,19.2,79.9*,23.8
C[C@@H]1CN([C@@H](C)CO)C(=O)c2cc(NC(=O)Nc3cccc4ccccc34)ccc2O[C@@H]1CN(C)Cc1ccc(Oc2ccccc2)cc1,.,7.0,.,114.4*
COc1ccc(-c2cc(=O)c3c(O)c(OC)c(O)c(OC)c3o2)cc1,12.4,-43.0,58.5*,0.8
CCC1=NC(C(F)(F)F)(C(F)(F)F)C2=C(CC(C)(C)CC2=O)N1Cc1ccccc1,.,-31.1,.,41.2
Cc1sc2ncnc(SCC(=O)c3ccc4ccccc4c3)c2c1C,0.3,29.7,11.6,12.0
O=C1CSC(=S)N1CCc1ccc(Cl)cc1,.,9.0,.,113.0*
C[C@@H]1CN([C@@H](C)CO)C(=O)c2cccc(NC(=O)Nc3ccc(C(F)(F)F)cc3)c2O[C@H]1CN(C)S(=O)(=O)c1cccs1,.,11.0,-10.0,88.1*
CS(=O)(=O)N(CC(=O)NC1CC2CCC1C2)c1ccc(Cl)c(C(F)(F)F)c1 (configuration not stated),-5.4,-4.1,-9.7,24.4
